{"source": "PubChem BioAssay AID1628", "about": "(Sanford-Burnham Center for Chemical Genomics, 2009)", "note": "Out of some 190,000 compounds screened, about 930 (0.49%) were called active.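 How the source made its calls: active means z-score of insulin promoter reporter brightness in nuclei below -3 at 5 µM, with at least 500 cells counted; inconclusive means wells with under 500 cells, flagged as toxic or sparse; inactive means the rest.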 The list shows a part of the results. Measured potencies and affinities stand elsewhere."}
{"experiment": "decrease of insulin promoter-GFP reporter – imaging, high-content screening, mouse beta cells (AID 1628)", "settings": "MIN6 insulin promoter GFP reporter, at 5 µM, hits give low values"}
{"compound": "C=CCN1C(=O)/C(=C\\c2ccc(OC(=O)c3ccco3)c(OC)c2)SC1=S", "z-score": "1.03 (inactive)"}
{"compound": "O=C(c1cccs1)c1no[n+]([O-])c1C(=O)c1cccs1", "z-score": "3.78 (inactive)"}
{"compound": "CCOC(=O)CSc1nc2cc3c(cc2cc1CC)OCCO3", "z-score": "0.81 (inactive)"}
{"compound": "COc1ccc(OC)c(C2C3CN(C(C)C)CC=C3C(C#N)=C(N)C2(C#N)C#N)c1", "note": "(centres undefined)", "z-score": "17.1 (inactive)"}
{"compound": "CC1c2nc3ccccc3n2C(CC(=O)NCCCN2CCOCC2)C(=O)N1Cc1ccccc1", "note": "(centres undefined)", "z-score": "2.82 (inactive)"}
{"compound": "COC(=O)c1[nH]c2cccc(Cl)c2c1NC(=O)CN(C)C1CCCCC1", "z-score": "3.5 (inactive)"}
{"compound": "NC(=NCc1ccc2c(c1)OCO2)NC(=O)c1ccccc1", "z-score": "-3.43 (active)"}
{"compound": "CCN(CC)CC(O)COc1ccc2c(c1)c(C(C)=O)c(C)n2-c1ccccc1", "note": "(centres undefined)", "z-score": "-3.02 (active)"}
{"compound": "Cc1cc(C)c2[nH]c(=O)c(CN(Cc3ccc4c(c3)OCO4)Cc3nnnn3C3CCCC3)cc2c1", "z-score": "-3.04 (active)"}
{"compound": "O=c1cc2oc3cc(O)c(O)cc3c(-c3ccccc3O)c-2cc1O", "z-score": "15.3 (inactive)"}
{"compound": "O=C(CCn1cccc1)Nc1ccc(OC(F)(F)F)cc1", "z-score": "2.14 (inactive)"}
{"compound": "Cc1ccc(-c2cc(C(F)(F)F)n3nc(C(=O)NCCCn4ccnc4)cc3n2)cc1C", "z-score": "-5.59 (active)"}
{"compound": "Nc1c(C(=O)N/N=C/c2cccnc2)oc2nc(-c3ccco3)cc(-c3ccco3)c12", "z-score": "5.39 (inactive)"}
{"compound": "COc1ccc(C(=S)N2CCCC2)cc1", "z-score": "0.82 (inactive)"}
{"compound": "Cc1cc(C)nc(N(C#N)CC(=O)N2CCC(C(N)=O)CC2)n1", "z-score": "1.53 (inactive)"}
{"compound": "Cc1c(CNC(=O)c2nn3c(c2Cl)NC(c2ccccc2)CC3C(F)(F)F)cnn1C", "note": "(centres undefined)", "z-score": "-4.22 (active)"}
{"compound": "N#C/C(=C/c1ccc(N2CCCCCC2)o1)c1cccc(F)c1", "z-score": "15.9 (inactive)"}
{"compound": "CCN1CCN(C(=O)c2cn(CC)c3ccc(S(=O)(=O)N(C)C)cc3c2=O)CC1", "z-score": "2.68 (inactive)"}
{"compound": "Cc1noc(C)c1COc1cccc(C(=O)OC(C)C(=O)Nc2c(C)n(C)n(-c3ccccc3)c2=O)c1", "note": "(centres undefined)", "z-score": "1.6 (inactive)"}
{"compound": "COc1ccc(C)cc1NC(=O)CC(NC(C)=O)c1ccccc1", "note": "(centres undefined)", "z-score": "4.5 (inactive)"}
{"compound": "COc1cc2cc(C)c3nnc(SCC(=O)Nc4cc(C)on4)n3c2cc1OC", "z-score": "5.98 (inactive)"}
{"compound": "CCN(CC)C(=O)Oc1cc(=O)n(C)c2ccccc12", "z-score": "-3.24 (active)"}
{"compound": "O=c1[nH]c(/C(Cl)=C/c2cccc(F)c2)nc2cc(C(F)(F)F)ccc12", "z-score": "-4.9 (active)"}
{"compound": "CCOC(=O)c1c(-c2ccc(C)cc2)csc1NC(=O)/C(C#N)=C/c1ccc(O)c(OC)c1", "z-score": "8.18 (inactive)"}
{"compound": "N#Cc1ccc(-c2ccccc2)nc1SCC(=O)c1cccc(Cl)c1", "z-score": "4.3 (inactive)"}
{"compound": "CCn1cc(C(=O)O)c(=O)c2cnc(N3CCN(C(=S)Nc4ccc(F)cc4)CC3)nc21", "z-score": "-3.18 (active)"}
{"compound": "O=C1c2cccc3c(N4CCCCC4)ccc(c23)C(=O)N1c1ccccc1O", "z-score": "4.51 (inactive)"}
{"compound": "CN(C)S(=O)(=O)Oc1cccc(C(=O)Nc2ccc([N+](=O)[O-])cc2)c1", "z-score": "3.38 (inactive)"}
{"compound": "Cc1ccc(N=C2NC(=O)/C(=C/c3cn(C)c4ccccc34)S2)cc1C", "z-score": "3.02 (inactive)"}
{"compound": "CC1(C)Cc2c(C#N)c(SCCOc3ccccc3)nc(N3CCOCC3)c2CO1", "z-score": "-3.51 (active)"}
{"compound": "CCC(C)N1C(=O)/C(=C/c2c(NCCCOC(C)C)nc3c(C)cccn3c2=O)SC1=S", "note": "(centres undefined)", "z-score": "13.1 (inactive)"}
{"compound": "CCOc1ccccc1OCCCCCc1c(C)n[nH]c1C", "z-score": "-3.04 (active)"}
{"compound": "CC(C)(C)c1nc(NC(=O)Nc2ccccc2)sc1Br", "z-score": "-4.02 (active)"}
{"compound": "Cn1c(=O)n(C)c2cc(NC(=O)COc3ccc(Cl)cc3)ccc21", "z-score": "3.02 (inactive)"}
{"compound": "CCC(=O)Oc1ccc(C(=O)Nc2c[nH]c(=O)[nH]c2=O)cc1", "z-score": "-5 (active)"}
{"compound": "CC(=O)Nc1ccc(C(=O)N/N=C/c2cc(Br)cc(Br)c2O)cc1", "z-score": "-3.57 (active)"}
{"compound": "CCN1C(=O)CSc2ccc(C(=O)NCc3ccccc3OC)cc21", "z-score": "3.1 (inactive)"}
{"compound": "COc1ccc(C(=O)Nc2ccc(S(=O)(=O)Nc3nccnc3OC)cc2)cc1OC", "z-score": "-3.5 (active)"}
{"compound": "COc1cccc(NC(=O)CSc2nc3ccccc3c(=O)n2CCCC(=O)N2CCCC2)c1", "z-score": "-4.63 (active)"}
{"compound": "O=C(O)CC12CSc3[nH]c(=O)sc3C1c1ccccc1OC2=O", "note": "(centres undefined)", "z-score": "3.25 (inactive)"}
{"compound": "O=C1CCCC(O)=C1C=NCCc1ccccc1", "z-score": "3.02 (inactive)"}
{"compound": "CCN(CC)CCN1C(=O)c2oc3ccccc3c(=O)c2C1c1ccccc1", "note": "(centres undefined)", "z-score": "3.66 (inactive)"}
{"compound": "COc1cccc(S(=O)(=O)NCc2ccc(C(=O)Nc3ccc(Cl)c(Cl)c3)cc2)c1", "z-score": "3.13 (inactive)"}
{"compound": "C=CCn1c(-c2csc(-c3ccc(OC)c(OC)c3)n2)n[nH]c1=S", "z-score": "-3.05 (active)"}
{"compound": "Cc1cc(C)nc(N2CCC(C(=O)Nc3ccc4c(c3)OCCO4)CC2)n1", "z-score": "3.37 (inactive)"}
{"compound": "COc1ccc(-c2cnn3c4c(c(C)nc23)CCN4C2CCCC2)cc1OC", "z-score": "-4.71 (active)"}
{"compound": "O=C(CCC(=O)c1ccc(F)cc1)Nc1cccc(C(F)(F)F)c1", "z-score": "-5.11 (active)"}
{"compound": "Cc1nc(Cl)c2c(n1)NC1=C(O2)C(=O)CCC1", "z-score": "-4.1 (active)"}
{"compound": "CCOC(=O)c1c(NC(=O)COC(=O)c2cc(OC)c(OC)cc2[N+](=O)[O-])sc(C)c1C", "z-score": "-7.34 (active)"}
{"compound": "Cc1cc(C)nc(SCc2ccc(C(=O)N/N=C/c3cccc(O)c3O)cc2)n1", "z-score": "-3.45 (active)"}
{"compound": "Cc1ccccc1C(=O)NC1CCN(C(=O)N2CCOCC2)CC1", "z-score": "1.27 (inactive)"}
{"compound": "COc1ccc(C(=O)c2sc3nc(-c4ccccc4)ccc3c2N)cc1OC", "z-score": "5.8 (inactive)"}
{"compound": "N#Cc1c2c(c(-n3cnc4ccccc43)n3c1nc1ccccc13)CCC2", "z-score": "4.79 (inactive)"}
{"compound": "CN(C)c1ccc(C(=O)c2ccc(N(C)C)c3ccccc23)cc1", "z-score": "-5.22 (active)"}
{"compound": "S=C(Nc1ccccc1Cl)N(CCCN1CCOCC1)Cc1ccco1", "z-score": "-4.9 (active)"}
{"compound": "CCOC(=O)C1CCCN(CC(=O)Nc2c(C(=O)OC)[nH]c3ccc(C)cc23)C1", "note": "(centres undefined)", "z-score": "-3.29 (active)"}
{"compound": "CC[n+]1c(/C=C/C=C/N(C(C)=O)c2ccccc2)sc2cc(OC)ccc21", "z-score": "17.2 (inactive)"}
{"compound": "CC(C)NC(=O)/C(C#N)=C/c1ccc(N(C)C)o1", "z-score": "9.4 (inactive)"}
{"compound": "COc1cc2c(cc1OC)C(C)=NCC2", "z-score": "0.45 (inactive)"}
{"compound": "Cc1cccc(-c2ncc(CN3CCCC(CO)(Cc4ccccc4C)C3)cn2)c1", "note": "(centres undefined)", "z-score": "3.13 (inactive)"}
{"compound": "NC(CO)C(O)c1ccc([N+](=O)[O-])cc1", "note": "(centres undefined)", "z-score": "-0.09 (inactive)"}
{"compound": "Cc1[nH]c2ccccc2c1/C=N/Nc1ccc([N+](=O)[O-])cc1S(=O)(=O)Nc1ccc(Cl)cc1", "z-score": "9.19 (inactive)"}
{"compound": "CC1(C)C=Cc2c(c3c(c4c(=O)c(-c5ccc(O)cc5)coc24)OC(C)(C)CC3)O1", "z-score": "-0.78 (inactive)"}
{"compound": "CCOc1cccc2cc(C(N)=O)c(=NCc3ccccc3)oc12", "z-score": "-3.34 (active)"}
